Only some compounds are listed: those with a hit (about 21% of all), similar ones and a draw of the others.
DT40 TDP1 CPT: growth inhibition of DT40 Tdp1-/-;hTDP1 cells with camptothecin (screen for TDP1 inhibitors); chicken DT40 Tdp1-/-;hTDP1 cells + 20 nM CPT, ATP luminescence, 48 h; Potency, µM (titrated, usually from 46.2 µM), for the others: at the top dose activity change, negative = growth inhibition, usual class: inhibitors; hit rate 12% among 420,000; further: potency means the concentration at half of the fitted maximal effect; nearly all actives have a fitted effect of over 55% in size
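Chicken DT40 Tdp1-/- cells complemented with human TDP1, 400 cells/well, exposed to compounds plus 20 nM camptothecin for at least 48 h at 37 C; viability read as ATP content by CellTiter-Glo luminescence.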
Gal4-VP16 FLuc: Gal4-VP16 reporter inhibition counter-screen | Drosophila S2 Gal4-VP16 UAS-luciferase, luminescence, 20 h | Potency, µM (highest dose often 53.6 µM), inactives show at the highest dose activity, negative = inhibition, actives largely listed as inhibitors | hit rate 3.5% among 310,000 | AID 2546;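 further: Gal4-VP16 expression switched on by copper sulfate through the metallothionein promoter; potency means the concentration at half of the fitted maximal effect; nearly all actives have a fitted effect of over 50% in size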
ELG1 DNA repair: blocks ELG1-dependent DNA repair in HEK293T cells. HEK293T ELG1-luciferase reporter, luminescence, 16 h; DNA damage induced by 5-fluorouridine. Potency, µM (series often up to 46.1 µM), without a hit: at the highest dose activity change, negative = inhibition, usual class: inhibitors. hit rate 2.3% among 330,000; further: potency means the concentration at half of the fitted maximal effect; nearly all actives have a fitted effect of over 55% in size
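Reporter activity after DNA damage by 5-fluorouridine is monitored. Compound-treated cells incubate 16 hr at 37 °C, then ONE-Glo is added for 30 min before luminescence reading.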
DT40 TDP1 no CPT: qHTS for Inhibitors of human tyrosyl-DNA phosphodiesterase 1 (TDP1): qHTS in cells in absence of CPT | DT40 Tdp1-/- hTDP1 cells, no CPT, ATP luminescence, 48 h | Potency, µM (series often up to 46.2 µM), for inactives: top-dose activity change, negative = growth inhibition, actives largely listed as inhibitors | hit rate 15% among 420,000 | AID 686978, 2013; further: potency means the concentration at half of the fitted maximal effect; nearly all actives have a fitted effect of over 55% in size
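Compound effects on proliferation are scored in DT40 Tdp1-/-;hTDP1 cells in the absence of CPT. ATP levels (CellTiter-Glo luminescence) are recorded after a ≥48 hr, 37 °C incubation.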
IL-1B inflam inh: blocks inflammasome-driven IL-1 beta release. activity change, % at 57.5 µM. hit rate 4.7% among 360,000. THP-1 LPS/ATP IL-1B secretion, AlphaLISA, 16 h; active compounds read low; in the data active means activity change below about -50%; inconclusive means mostly about -30% to -49%
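Secreted IL-1B measured by AlphaLISA bead assay after 16 h compound exposure of THP-1 cells; compounds (final up to 57.5 uM) added 1 h before LPS (250 ng/mL) and ATP (1.25 mM) stimulation; lower signal means less secretion.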
RORgamma inh: blocks mouse ROR gamma transcriptional activity. Drosophila S2 Gal4-RORgamma UAS-luciferase reporter, 20 h. Potency, µM (doses to about 53.6 µM), for inactives: at the highest dose activity change, negative = inhibition, most hits filed as inhibitors. hit rate 5.4% among 310,000; further: potency means the concentration at half of the fitted maximal effect; nearly all actives have a fitted effect of over 60% in size
Target sequence (P51450 whole entry, looked up, the tested form may be a part): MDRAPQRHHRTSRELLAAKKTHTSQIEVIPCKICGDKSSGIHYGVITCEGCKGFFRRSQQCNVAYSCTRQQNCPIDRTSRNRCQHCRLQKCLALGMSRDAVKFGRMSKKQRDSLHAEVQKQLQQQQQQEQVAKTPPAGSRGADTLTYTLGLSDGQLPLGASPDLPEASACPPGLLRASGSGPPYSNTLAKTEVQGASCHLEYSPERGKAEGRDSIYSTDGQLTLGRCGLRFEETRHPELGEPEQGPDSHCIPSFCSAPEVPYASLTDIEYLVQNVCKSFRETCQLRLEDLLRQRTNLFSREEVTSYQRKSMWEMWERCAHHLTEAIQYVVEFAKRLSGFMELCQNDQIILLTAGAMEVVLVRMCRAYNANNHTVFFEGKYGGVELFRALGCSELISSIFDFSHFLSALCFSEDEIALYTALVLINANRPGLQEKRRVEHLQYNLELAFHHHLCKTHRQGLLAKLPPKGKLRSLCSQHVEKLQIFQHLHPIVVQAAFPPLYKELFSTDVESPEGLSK
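Read-out: Photinus luciferase luminescence; inhibitors lower reporter signal. Insect Schneider cells with Gal4-ROR gamma fusion under metallothionein promoter, UAS reporter; 700 uM final copper sulfate induction, 20 hr, ambient temperature.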
Starred values were filed as active, the others as inactive; u = inconclusive; x = no result given; [ ] = remark or other dose. Unless noted, the call rests on the fitted dose curve; in most records, active means well fitted curve in the direction sought with a large enough effect; inconclusive means small, poorly fitted or top-dose-only effect, or another doubt; inactive means no such curve, though single readings can be large; an effect the other way counts as inactive or inconclusive. On the % scale 0 is the no-effect control and ±100 the full control effect.

SMILES	DT40 TDP1 CPT	Gal4-VP16 FLuc	ELG1 DNA repair	DT40 TDP1 no CPT	IL-1B inflam inh	RORgamma inh
COc1cccc(NC(=O)C(Sc2nnc(Nc3ccccc3C)s2)c2ccccc2)c1 (configuration not stated)	16.4µM*	-4.7%	u	20.6µM*	-50.6*	19.4%
CC(=O)N1N=C(c2ccc(Cl)cc2)CC1c1ccc([N+](=O)[O-])cc1 (configuration not stated)	u	3.3%	-16.0%	u	-12.6	-16.8%
CC1(C(=O)NCCc2c[nH]c3ccccc23)CCN1CC1CCCCC1 (configuration not stated)	u	x	x	u	2.4	x
COc1ccccc1NC(=O)CSc1n[nH]c(-c2ccccn2)n1	u	5.01µM*	u	14.6µM*	108.0	6.31µM*
CCCCOC(=O)CSc1nc2ccccc2o1	7.4%	-13.8%	27.2%	-13.6%	x	-9.1%
CC(=O)c1ccc(N=Nc2ccc(C)cc2)cc1	8.5%	u	u	-19.0%	-19.4	10µM*
COc1ccccc1N1CCN(C(=O)c2cnn(-c3ccc(F)cc3F)c2C2CCNCC2)CC1	-28.0%	x	x	18.4µM*	x	x
COc1ccc(CN(C(=O)/C=C/c2ccccc2Cl)C2CCS(=O)(=O)C2)cc1 (configuration not stated)	u	-3.4%	0.0%	23.1µM*	0.0	u
Cc1ccccc1CSc1nnc(-c2ccco2)n1Cc1ccco1	u	u	-1.0%	u	-3.1	41.7%
O=C(/C=C/c1ccco1)NC(=S)Nc1ccc(N2CCCC2)cc1	23.1µM*	3.16µM*	u	14.6µM*	-16.2	2µM*
CCOC(=O)CN1NC2(CCC(C)CC2)NC1=S (configuration not stated)	-5.6%	u	-5.5%	11.9%	-4.6	u
Cc1nn(Cc2c(Cl)cccc2Cl)c(C)c1NC(=O)c1cnn2c(C(F)F)cc(-c3ccccc3)nc12	20.6µM*	-0.9%	u	u	13.0	-36.0%
O=C(COc1ccc(Cl)cc1)N1CCN(S(=O)(=O)c2cc(F)ccc2F)CC1	u	x	x	u	-29.1	x
CN(CC(=O)N(CCO)Cc1ccccc1)S(=O)(=O)c1ccc2c(c1)c(=O)n(C)c(=O)n2C	-4.3%	2.0%	20.5%	-0.6%	0.0	-14.0%
Cc1ccccc1OCc1nc2ccccc2n1Cc1ccccc1Cl	u	x	x	10.3µM*	x	x
O=C(Nc1ccccc1)c1sc(N2CCOCC2)nc1-c1ccccc1	-22.7%	4.8%	-9.5%	u	-4.8	u
CCCCC(=O)Nc1ccc(C2C(=O)c3ccccc3C2=O)cc1	-24.2%	x	x	u	-2.5	x
CC(C)CC1(C2CCCC2)NC(=O)NC1=O (configuration not stated)	4.5%	x	x	0.6%	7.7	x
CC(=O)NCCNc1nc2cc(-c3ccc(C)cc3)sc2c(=O)n1C	-23.6%	x	x	-26.8%	46.7	x
CC(=O)c1ccc(-c2nnc(CCC(=O)N3CCCC(C(=O)CC(C)C)C3)o2)s1 (configuration not stated)	13µM*	-1.5%	u	u	2.6	7.4%
Cc1ccccc1OCC(=O)NNC=O	10.2%	-1.2%	2.2%	-2.0%	-0.2	-11.6%
CCc1nc2ccc(C(=O)NCCCn3ccnc3)cn2c1N(C)C(=O)c1cccc(OC)c1	-10.9%	x	x	-14.1%	-5.1	x
Cc1ccccc1CSc1nnc(-c2cccs2)n1Cc1ccco1	u	0.3%	-14.5%	23.1µM*	-28.8	-13.7%
C#CCN(C[C@H]1[C@H](OC(=O)NC2CCCC2)[C@H](OC(=O)NC2CCCC2)C[C@@H](C(=O)OC)[C@H]1C(=O)OC)S(=O)(=O)c1ccc(C)cc1	13µM*	x	x	16.4µM*	-60.0*	x
O=C(O)C(=Cc1cccc([N+](=O)[O-])c1)c1ccccc1	u	x	x	u	8.7	x
SMILES	DT40 TDP1 CPT	Gal4-VP16 FLuc	ELG1 DNA repair	DT40 TDP1 no CPT	IL-1B inflam inh	RORgamma inh
O=C(NCCc1ccccc1)C1CCN(Cc2cccc3ccccc23)CC1	u	x	-20.7%	u	-51.1*	x
CCOC(=O)C1=CCN(S(=O)(=O)c2ccc(Br)cc2)C1c1ccccc1 (configuration not stated)	-25.8%	x	x	u	4.3	x
CC(C)(C)CN1CCN(Cc2nc(-c3ccc(F)cc3)cs2)CC1CCO (configuration not stated)	16.4µM*	-2.4%	11.5%	20.6µM*	-19.5	0.6%[1.91 µM]
CC(C)(C)NC(=O)c1cc(NC(=O)c2cccs2)cc(NC(=O)c2cccs2)c1	u	u	u	20.6µM*	-9.0	44.1%
CCn1ncc(Cl)c1C(=O)NC(=S)Nc1ccccc1Br	1.7%	8.91µM*	17.3%	-21.6%	-85.2*	8.91µM*
COCCN1C[C@@H](CO)O[C@@H](n2cnc3c(N(C)C(C)C)ncnc32)C1	4.0%	x	x	-8.9%	-4.3	x
COc1ccccc1Nc1nc(C)nc2c1oc1ccccc12	14.6µM*	7.6%	u	9.2µM*	5.6	-33.3%

Compound activity deposited in PubChem BioAssay by National Center for Advancing Translational Sciences (NCATS).
